Data taken from ChEMBL document CHEMBL3988442, “University of Dundee, Small-Polar-MMV Screening Library” (2021).
About 13,000 (27%) of roughly 48,000 compounds showed an effect of 50% or more. The list shows a part of the results.

Test system: Wolbachia pipientis
Assay: Anti-Wolbachia Cell-Based Screen
Format: functional
Parameters: scale not given: in the data most compounds retested in dose-response had high values
Conditions: 5 µM

SMILES	Percent Effect
CCCS(=O)(=O)N1C[C@@H](Oc2ncccc2F)[C@H]2OCCC[C@H]21.O=C(O)C(F)(F)F	117.2%
CC(C)NC(=O)c1ccc2c(c1)nc1n2CCN(c2ccccc2)C1	20.1%
CCCS(=O)(=O)CCN1CCN(C(C#N)c2ccccc2)CC1 (stereo unspecified)	125.8%
COc1cccc(-n2cc(CN(C)C(=O)c3cc[nH]n3)cn2)c1	-0.6043%
COCCn1cc(C(=O)N2CCCC2c2noc(C)n2)ccc1=O (stereo unspecified)	10.03%
CS(=O)(=O)c1ccc(OCCNCc2c(F)cccc2F)cc1	-4.502%
CCN1C(=O)C2(CCOCC2)c2cc(NC(=O)c3cc(C)n[nH]3)ccc21	-4.188%
O=C(CC1CC1)N[C@@H]1CN(Cc2ccoc2)C[C@@H]2CCCO[C@@H]21	-6.81%
CC1CCCCN1C1CN(C(=O)c2sccc2S(N)(=O)=O)C1 (stereo unspecified)	5.602%
COc1c(CNCc2cccnc2OC2CCCC2)c(C)nn1C	10.48%
Cc1noc(C)c1CN1CC[C@H]2OCC[C@@H](C(=O)N3CCCO3)[C@@H]2C1	-14.86%
Cc1cc(C(=O)Nc2ccc3c(c2)N(C)CCN(C)C3)on1	108.1%
CC(C)OCCSCc1nnc(-c2cccc(F)c2)o1	-1.35%
O=C(NCCNc1ccc(C(F)(F)F)cn1)c1ccc(Br)cc1	145.4%
Cn1c(-c2ccccc2Cl)nc2cc(C(=O)NCCS(C)(=O)=O)cnc21	0.8241%
CN(C)c1ncncc1NC(=O)Cc1c[nH]c2ccc(F)cc12	-1.659%
CN(c1ncc(C(=O)Nc2ccccc2)c(N)n1)C1CCCCC1	-11.44%
CCC(CO)NC(=O)c1cc(COc2ccc(OC)cc2Cl)[nH]n1 (stereo unspecified)	-12.2%
Cc1ccc(NC(=O)CC2Cn3ncnc3NC2=O)cc1C (stereo unspecified)	101.1%
O=C(NC1CC1)[C@H]1COC[C@H]2CN(c3ncc(F)cn3)C[C@H]21	-1.694%
COc1ccc(CN2CC[C@H]3O[C@@H](C(=O)NCC4CC4)CC[C@H]32)cc1.O=C(O)C(F)(F)F	93.13%
Cc1noc(C2CCC3(CCN(C(=O)c4sccc4C)CC3)O2)n1 (stereo unspecified)	105.9%
C=Cc1cccc(CN2CCCn3nc(CNS(C)(=O)=O)cc3C2)c1	10.79%
CCOCC1CN(C(=O)COc2ccccc2C)Cc2ncn(C)c21.O=C(O)C(F)(F)F (stereo unspecified)	-10.67%

SMILES	Percent Effect
Cn1c(CCCNc2nccnc2C#N)nc2ccccc21	-4.565%
Cc1nc(CN2CCCCC2CCc2cccs2)co1 (stereo unspecified)	96.55%
CCn1cc(NC(=O)NC(CO)Cc2c[nH]c3ccccc23)cn1 (stereo unspecified)	-9.205%
CCc1cc(N[C@H](C(N)=O)C(C)C)n2nc(C)c(C)c2n1	-4.879%
Cc1cc(C(=O)NCCN2CCCC(C)C2)nn1C (stereo unspecified)	-3.799%
CN1CCC(NC(=O)c2cc(Br)cc(Cl)c2O)C1=O (stereo unspecified)	91.47%
Cc1noc(C)c1C(=O)NCc1ccc(N2CCOC(C)C2)nc1 (stereo unspecified)	6.815%
COCCN1CCC2(C1)c1ccccc1S(=O)(=O)N2C.O=C(O)C(F)(F)F (stereo unspecified)	90.85%
CCNc1cc2c(nn1)CCN(C(=O)c1ccc(CNC(C)=O)o1)C2	-5.342%
OC(COCc1ccc(Cl)cc1)CN1CCC(c2ccn[nH]2)CC1 (stereo unspecified)	-1.567%
O=C1CN(Cc2cn(CC3CCCN(C4CCSCC4)C3)nn2)CCN1 (stereo unspecified)	-21.26%
Cc1cccc(CN2CCC3(CCCN(Cc4cnn(C)c4)C3)C2)n1.O=C(O)C(F)(F)F.O=C(O)C(F)(F)F (stereo unspecified)	99.91%
Cn1ccnc1CN(CCO)C(=O)c1cnc2ccccc2c1	-19.73%
CC(C)CCN1CCc2nc(N3CCOCC3)nc(NC(C)C)c2C1	0.8088%
O=C1N(c2cccc(Cl)c2)Cc2nc(=O)[nH]n21	-8.298%
CCc1cnc(N2CCN(Cc3ccno3)CC2)s1	1.528%
CC(NC(=O)NCC1(c2ccc(Cl)cc2)CC1)c1nncn1C (stereo unspecified)	123.5%
N#Cc1ccc(N2CCC3(CC2)CC(OCc2cccnc2)CO3)cc1.O=C(O)C(F)(F)F (stereo unspecified)	6.886%
Cc1cc(CN2CCN(C(=O)NCCCc3cn[nH]c3C)CC2)on1	-23.87%
CC(CNC(=O)N1CCC(CO)CC1)Cc1cccs1 (stereo unspecified)	-8.447%
CCOc1ncccc1NC(=O)N1CCN(c2cccc(C)c2C)CC1	-4.888%
CC(Cn1ccnc1)NCc1nncn1C1CCCCC1 (stereo unspecified)	-17.23%
COc1ccc(N(C(=O)c2ccc(C)nc2)C(C)C)cc1F	-11.04%
O=C(O)[C@@H]1CN(Cc2ccc3nsnc3c2)C[C@H]1c1cccnc1	-24.04%

SMILES	Percent Effect
O=C(CCc1ccncc1)NCc1csc(Br)c1	90.69%
CN(Cc1cc(Br)c2c(c1)OCO2)Cc1cscn1	2.814%
CC(C)(C)n1ncc2c(=O)n(CC(=O)NCCc3ccccc3)cnc21	21.71%
Cc1nnc2n1CCN(C(=O)c1cc3cc(F)ccc3[nH]1)C2	87.27%
Cn1cnnc1CN1CCC2(CCC(=O)N(Cc3ccccc3)C2)CC1	-10.98%
CC(C)N1c2sc(-c3ccccc3)nc2CC1C(=O)NC1CCCC1 (stereo unspecified)	22.35%
Cc1cnn(CC2CN(Cc3nnc(C4CC4)n3C)CCO2)c1 (stereo unspecified)	99.89%
CC(C)N1C[C@@H](F)[C@@H](OCc2nc3ncccc3[nH]2)C1	-12.53%
COCCOc1ncccc1C(=O)N(C)c1ccc(OC)c(OC)c1	-8.68%
CN(Cc1cnn(C)c1)C(=O)NC1CCN(c2ncccn2)CC1	-3.223%
CCCc1nc(CNCC2CCCN2c2cccnn2)no1 (stereo unspecified)	124.8%
CCc1c(C)nc(N)nc1NCCSCc1[nH]cnc1C	-21.58%
CN(C)c1ncccc1CNCc1cccc(O)c1	107.5%
CC(C)n1cnnc1CN(C)CC1CCOC1 (stereo unspecified)	-3.944%
CC(C)OCc1nn(CC2CC2)c2c1CN(Cc1ccco1)CC2.O=C(O)C(F)(F)F	3.908%
CNC(=O)[C@H]1CC[C@@H]2[C@@H](CCN2c2ncccn2)O1	0.107%
CC(C)NC(=O)N1CC[C@@H](N(C)C)[C@@H]1Cc1ccccc1.O=C(O)C(F)(F)F	0.7735%
CCN1CCC(CC(=O)NCCc2nc(C)c(Cl)s2)CC1	-2.005%
CCOC(=O)c1sc2ccsc2c1CNC(=O)C(C)(C)C#N	61.27%
COc1ccc(C(C)N(C)Cc2c(C3CC3)[nH]c3ncccc23)cc1.Cl (stereo unspecified)	91.7%
Cn1cc(C2(C)CN(Cc3ccc(N4CCCC4)nc3)CCO2)cn1 (stereo unspecified)	-5.624%
O=C(NCc1ccccn1)[C@]12COC[C@H]1CN(Cc1cccnc1)C2.O=C(O)C(F)(F)F.O=C(O)C(F)(F)F.O=C(O)C(F)(F)F	99.25%
CC(=O)N1CCN(CC(=O)N2CCN(c3cccc(C)c3)CC2)CC1	-12.32%
COCCOc1ccc(NC(=O)C2CC(=O)N(C(C)C)C2)cn1 (stereo unspecified)	102.1%

SMILES	Percent Effect
CCOCc1ccccc1NC(=O)NCC(C)(O)c1ccsc1 (stereo unspecified)	-1.013%
O=C(CCn1ccc2ncccc2c1=O)N1CCCC1	-7.075%
CCn1c(CN(C)C(C)CSC)nc2c(F)cccc21 (stereo unspecified)	-3.593%
Cc1cc(C(=O)N2CCCC2)ccc1NCC(=O)N1CCOCC1	96.96%
COCc1noc(Cn2c(C3CC3)nc3ccccc32)n1	95.56%
C1CCN(CCOC2CCNCC2)CC1	5.861%
COCC(=O)N1Cc2nc3c(C)c(-c4cccs4)nn3c(O)c2C1	99.09%
Cc1csc(CN(CC2CCCO2)C(=O)c2occc2C)n1 (stereo unspecified)	-7.004%
Cc1cc(CN2CCc3nn(C(C)C)c(=O)cc3C2)no1	-4.35%
CCOC(=O)C1CCN(C(=O)Cc2c(C)nc(C)[nH]c2=O)CC1	4.435%
Cc1cccnc1NC(=O)CNC(=O)c1ccccc1Cl	-60.17%
Cc1noc(C)c1NC(=O)Cn1cc(Br)ccc1=O	-4.213%
CNC(=O)c1ccc(OC)c(NCc2noc(-c3ccsc3)n2)c1	-18.11%
CNC(C(=O)N1CCC(c2nccn2C(C)C)CC1)c1ccccc1 (stereo unspecified)	12.05%
Cc1cccnc1N1CCN(C(=O)CCc2cn3ccccc3n2)CC1	-2.508%
O=C(N1CCSCC1)C1(O)Cc2ccccc2C1	1.421%
CN(Cc1cc[nH]n1)C(C(=O)O)c1ccc(Cl)cc1 (stereo unspecified)	-11.22%
CC(NCCN1CCC(N(C)C)CC1)c1ccc(Cl)s1 (stereo unspecified)	1.149%
CC(=O)c1ccc(S(=O)(=O)N2CCOC(Cn3ccnc3)C2)cc1 (stereo unspecified)	80.08%
Cc1ccc(CNCc2c(C)nn(C)c2N(C)C)cn1	-12.73%
Cc1ccc(F)cc1-c1ccc(N)nc1	-13.87%
COc1ccc(CC2CCCN2CCCC#N)cc1 (stereo unspecified)	3.146%
Cc1nccn1-c1ncccc1CNC(=O)c1ccc(O)nc1	-1.557%
CS(=O)(=O)C1CCN(S(=O)(=O)c2ccc(F)c(F)c2)C1 (stereo unspecified)	88%
